By ΔTm is commonly meant the shift of the melting midpoint relative to a reference.

Each structure is given as a SMILES string.

The target in the first test is Tyrosine-protein kinase ABL1 (Homo sapiens) (UniProt P00519). Conditions: Compound concentration 20.0 uM, Protein concentration 2.0 uM, Result type QC Liability.
Tyrosine-protein kinase ABL1 (Homo sapiens), sequence (P00519 whole entry): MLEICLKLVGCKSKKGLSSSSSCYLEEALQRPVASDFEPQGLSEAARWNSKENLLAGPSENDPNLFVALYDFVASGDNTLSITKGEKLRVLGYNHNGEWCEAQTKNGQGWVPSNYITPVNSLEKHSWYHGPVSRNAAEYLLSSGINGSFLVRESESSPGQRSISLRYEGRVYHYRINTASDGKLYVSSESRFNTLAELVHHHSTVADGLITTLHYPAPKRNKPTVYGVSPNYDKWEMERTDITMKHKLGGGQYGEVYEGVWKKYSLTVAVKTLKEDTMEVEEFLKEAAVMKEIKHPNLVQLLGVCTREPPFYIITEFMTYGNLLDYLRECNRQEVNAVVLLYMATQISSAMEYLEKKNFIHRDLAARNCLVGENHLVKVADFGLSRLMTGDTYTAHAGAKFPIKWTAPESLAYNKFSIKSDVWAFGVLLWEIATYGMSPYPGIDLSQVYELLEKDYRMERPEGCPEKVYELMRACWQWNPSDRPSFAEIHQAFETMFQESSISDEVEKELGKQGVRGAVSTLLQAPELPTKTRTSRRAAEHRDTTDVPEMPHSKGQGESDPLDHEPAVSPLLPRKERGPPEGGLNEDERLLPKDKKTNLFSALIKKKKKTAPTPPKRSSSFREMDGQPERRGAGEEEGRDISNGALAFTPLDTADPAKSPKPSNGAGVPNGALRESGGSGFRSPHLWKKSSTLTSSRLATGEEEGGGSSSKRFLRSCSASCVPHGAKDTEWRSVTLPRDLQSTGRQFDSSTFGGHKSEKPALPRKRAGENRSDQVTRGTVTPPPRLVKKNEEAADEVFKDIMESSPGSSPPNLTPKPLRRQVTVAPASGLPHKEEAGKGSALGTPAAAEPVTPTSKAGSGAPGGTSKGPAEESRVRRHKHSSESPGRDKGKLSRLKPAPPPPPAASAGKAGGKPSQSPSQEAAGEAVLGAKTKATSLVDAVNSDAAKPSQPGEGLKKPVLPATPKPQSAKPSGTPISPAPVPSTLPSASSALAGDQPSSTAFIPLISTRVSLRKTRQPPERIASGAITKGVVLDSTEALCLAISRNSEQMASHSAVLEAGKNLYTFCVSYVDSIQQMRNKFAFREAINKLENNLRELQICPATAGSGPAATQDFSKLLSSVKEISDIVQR
Take `COc1ccc(-c2cc3c(C)nc(N)nc3n([C@H]3CC[C@H](OCCO)CC3)c2=O)cn1`: the ΔTm worked out at 0.46 °C.

For the compound `COc1cc(C(=O)NCCOCCOCCOCC(=O)N[C@H](C(=O)N2C[C@H](O)C[C@H]2C(=O)NCc2ccc(-c3scnc3C)cc2)C(C)(C)C)ccc1Nc1ncc(C(F)(F)F)c(Oc2cccc3c2C(=O)CC3)n1`, the ΔTm was -0.62 °C.

In the case of `CN1CCc2cc(Nc3ncc(C(F)(F)F)c(NCc4cc[nH]n4)n3)ccc2C1`, the ΔTm was determined as 5.79 °C.

Regarding `CSc1nc2c(c(=O)n(C)c(=O)n2C)n1C`, the ΔTm is 0.1 °C.

As to `N[C@@H](CC(=O)O)Cn1nnc(-c2ccc(Oc3ncc(Cl)cc3F)cc2)n1`, the ΔTm stood at 0.91 °C.

With `CCCCc1oc2ccccc2c1C(=O)c1cc(I)c(OCCN(CC)CC)c(I)c1`, the ΔTm is 0.12 °C.

In the case of `CCc1nc(-c2cccc(C)c2)c(-c2ccncc2)s1`, the ΔTm was 1.94 °C.

`Cn1cc(-c2ccc(-c3cncc(Cl)c3N3CCC4(CCNC4=O)CC3)cc2)cn1`: the ΔTm was -0.07 °C.

Consider `CCn1c(-c2nonc2N)nc2ccccc21`, for which the ΔTm came out at 0.33 °C.

As for `O=C(Nc1ccc(C(O)(C(F)(F)F)C(F)(F)F)cc1)c1ccc(C(F)(F)F)cc1`, the ΔTm turned out to be 0.76 °C.

For `CC(=O)c1c(C)c2cnc(Nc3ccc(N4CCN(CCCCNC(=O)COc5cccc6c5C(=O)N(C5CCC(=O)NC5=O)C6=O)CC4)cn3)nc2n(C2CCCC2)c1=O` (stereo not drawn), the ΔTm was 0.12 °C.

With `CC(C)c1cnn2c(NCc3ccccc3)cc(NCCCCCCN)nc12`, the ΔTm was -0.02 °C.

In the case of `CC(=O)c1c(C)c2cnc(Nc3ccn(C)n3)nc2n(C2CCCC2)c1=O`, the ΔTm was -0.44 °C.

With `COCc1c(-c2cc3cc(C)cc(OC)c3s2)c2c(N)ncnn2c1CN[C@@H]1CCNC1=O`, the shift in melting temperature (ΔTm) was 2.45 °C.

`CC1CCN(c2ccnc(NCc3cn(C)cn3)n2)CC1`: the ΔTm was -1.33 °C.

`NCCCc1c(C(=O)O)[nH]c2ccc(C(=O)Nc3ccccc3)cc12`: the ΔTm was 0.08 °C.

For the compound `COCCOCn1c(S(C)(=O)=O)nc2c1c(=O)n(C)c(=O)n2C`, the ΔTm amounted to 0.21 °C.

For `CN1C(=O)Cc2ccc(-c3ccc(C[C@@H](C#N)NC(=O)[C@@H]4N[C@H]5CC[C@@H]4C5)c(F)c3)cc21`, the ΔTm is -0.52 °C.

With `C=C1/C(=C\C=C2/CCC[C@]3(C)[C@@H]([C@H](C)CCCC(C)(C)O)CC[C@@H]23)C[C@@H](O)C[C@@H]1O`, the ΔTm was -0.27 °C.

For `CN1Cc2nccc(-c3cn(C)nc3-c3ccc(F)cc3)c2C1=O`, the ΔTm amounted to 1.06 °C.

As for `CC(C)[C@H](CO)Nc1nc(Nc2ccc(C(=O)O)c(Cl)c2)c2ncn(C(C)C)c2n1`, the ΔTm was 6.07 °C.

Take `COc1cc2c(cc1CC=C(C)C)C(=O)C[C@@H](c1ccc(O)cc1)O2`: the ΔTm is 0.53 °C.

As for `c1ccc2c(-c3coc4cc(-c5ccc(N6CCNCC6)cc5)cnc34)ccnc2c1`, the ΔTm turned out to be 3.66 °C.

`CCn1ccc(Nc2ncc3c(n2)-c2c(nn(C)c2-c2ccc(-c4cnn(C)c4)cc2Cl)CC3)n1`: the ΔTm is 3.73 °C.

Consider `O=C(O)c1ccnc(N2CC(O)(c3ccc(OCc4c(-c5c(Cl)cccc5Cl)noc4C4CC4)cc3Cl)C2)c1`, for which the ΔTm came to 0.22 °C.

For the compound `COc1cc(C(=O)NCCOCCOCCOCC(=O)N[C@H](C(=O)N2C[C@@H](O)C[C@H]2C(=O)NCc2ccc(-c3scnc3C)cc2)C(C)(C)C)ccc1Nc1ncc(C(F)(F)F)c(Oc2cccc3c2C(=O)CC3)n1`, the thermal shift (ΔTm) was -2.56 °C.

Turning to `CC(C)(O)CNC(=O)N1C(=O)N(c2cccc(C(F)(F)F)c2)C2=C(C(=O)CC2)[C@@H]1c1ccc(C#N)cc1`, the ΔTm worked out at 0.02 °C.

As to `COc1cc(Oc2nc(-c3ccc(NC(=O)C4CCOC4)cc3)nn3c(C)nc(C)c23)cc(OC)c1OC` (stereo not drawn), the thermal shift (ΔTm) is 0.18 °C.

In the case of `COc1cc(-c2cc3ncccc3c(O[C@@H](C)[C@H]3CNC(=O)C3)n2)cc(OC)c1OC`, the ΔTm turned out to be 0.48 °C.

In the case of `O=C(Nc1ccc(Cl)c(-c2ccccn2)c1)c1cccc(COc2ccc(Br)cc2CNCCO)c1`, the ΔTm was 0.35 °C.

For `CN[C@@H](C)C(=O)N[C@H]1CN(C(=O)CC(C)C)CC[C@H]2CC[C@@H](C(=O)NC(c3ccccc3)c3ccccc3)N2C1=O`, the ΔTm is -0.01 °C.

On to `CC(C)(C)NC(=O)c1cncn1C1CCN(c2ccc(-c3nnc(C(F)(F)F)o3)cn2)CC1`, for which the ΔTm turned out to be 1.4 °C.

`CN(C)C(=O)Cn1cc(-c2nc(C3(c4ccc(-c5cnc(N)nc5)cc4)CC3)no2)cn1`: the ΔTm is 0.7 °C.

With `C[S+]([O-])c1ccc(-c2nc(-c3cccc(I)c3)c(-c3ccncc3)[nH]2)cc1` (stereo not drawn), the ΔTm is 0.33 °C.

Regarding `CCc1ccccc1C(=O)Nc1n[nH]c2c(C)c(F)c(C3C(C#N)=C(C)N(C)C(C)=C3C#N)cc12`, the ΔTm was 0.41 °C.

Consider `CC1CCN(C(=O)[C@@H](CCn2cccc2C#N)NS(=O)(=O)c2cccc3[nH]ccc23)CC1`, for which the thermal shift (ΔTm) is 0.25 °C.

With `N[C@@H]1CCCC[C@H]1Oc1ccc2ncc(-c3cc4ccccc4o3)n2n1`, the ΔTm was found to be 0.63 °C.

In the case of `CC(=O)N1CCC(c2ccc(C(=O)NC(=N)N)cc2C(F)(F)F)CC1`, the thermal shift (ΔTm) was -0.81 °C.

On to `Cc1sc(C(=O)c2cncnc2N[C@@H]2C[C@H](COS(N)(=O)=O)[C@@H](O)C2)cc1[C@@H]1NCCc2ccc(Cl)cc21`, for which the ΔTm was 0.37 °C.

The target of another test is Cyclin-dependent kinase 2 (Homo sapiens) (UniProt P24941). Conditions: Compound concentration 20.0 uM, Protein concentration 2.0 uM, Result type QC Liability.
For `COc1ccc(-c2cc3c(C)nc(N)nc3n([C@H]3CC[C@H](OCCO)CC3)c2=O)cn1`, the ΔTm came out at 0 °C.

For the compound `COc1cc(C(=O)NCCOCCOCCOCC(=O)N[C@H](C(=O)N2C[C@H](O)C[C@H]2C(=O)NCc2ccc(-c3scnc3C)cc2)C(C)(C)C)ccc1Nc1ncc(C(F)(F)F)c(Oc2cccc3c2C(=O)CC3)n1`, the ΔTm is -0.81 °C.

For the compound `CN1CCc2cc(Nc3ncc(C(F)(F)F)c(NCc4cc[nH]n4)n3)ccc2C1`, the ΔTm amounted to 7.99 °C.

For the compound `CSc1nc2c(c(=O)n(C)c(=O)n2C)n1C`, the ΔTm was 0.27 °C.

In the case of `N[C@@H](CC(=O)O)Cn1nnc(-c2ccc(Oc3ncc(Cl)cc3F)cc2)n1`, the ΔTm was 0.66 °C.

Regarding `CCCCc1oc2ccccc2c1C(=O)c1cc(I)c(OCCN(CC)CC)c(I)c1`, the ΔTm amounted to 0.14 °C.

With `CCc1nc(-c2cccc(C)c2)c(-c2ccncc2)s1`, the ΔTm was -0.27 °C.

Consider `Cn1cc(-c2ccc(-c3cncc(Cl)c3N3CCC4(CCNC4=O)CC3)cc2)cn1`, for which the ΔTm is -0.46 °C.

For `CCn1c(-c2nonc2N)nc2ccccc21`, the ΔTm was 0.64 °C.

As for `O=C(Nc1ccc(C(O)(C(F)(F)F)C(F)(F)F)cc1)c1ccc(C(F)(F)F)cc1`, the thermal shift (ΔTm) came out at 1.61 °C.

Regarding `CC(=O)c1c(C)c2cnc(Nc3ccc(N4CCN(CCCCNC(=O)COc5cccc6c5C(=O)N(C5CCC(=O)NC5=O)C6=O)CC4)cn3)nc2n(C2CCCC2)c1=O` (stereo not drawn), the ΔTm was found to be 0.59 °C.

As to `CC(C)c1cnn2c(NCc3ccccc3)cc(NCCCCCCN)nc12`, the ΔTm came to 1.03 °C.

With `CC(=O)c1c(C)c2cnc(Nc3ccn(C)n3)nc2n(C2CCCC2)c1=O`, the ΔTm is -0.29 °C.

In the case of `COCc1c(-c2cc3cc(C)cc(OC)c3s2)c2c(N)ncnn2c1CN[C@@H]1CCNC1=O`, the ΔTm was 0.59 °C.

As to `CC1CCN(c2ccnc(NCc3cn(C)cn3)n2)CC1`, the ΔTm turned out to be 0.15 °C.

As to `NCCCc1c(C(=O)O)[nH]c2ccc(C(=O)Nc3ccccc3)cc12`, the ΔTm is 0.25 °C.

Consider `COCCOCn1c(S(C)(=O)=O)nc2c1c(=O)n(C)c(=O)n2C`, for which the ΔTm turned out to be 0.39 °C.

For the compound `CN1C(=O)Cc2ccc(-c3ccc(C[C@@H](C#N)NC(=O)[C@@H]4N[C@H]5CC[C@@H]4C5)c(F)c3)cc21`, the thermal shift (ΔTm) amounted to 0.33 °C.

For `C=C1/C(=C\C=C2/CCC[C@]3(C)[C@@H]([C@H](C)CCCC(C)(C)O)CC[C@@H]23)C[C@@H](O)C[C@@H]1O`, the ΔTm is -4.7 °C.

Regarding `CN1Cc2nccc(-c3cn(C)nc3-c3ccc(F)cc3)c2C1=O`, the ΔTm was found to be 0.02 °C.

With `CC(C)[C@H](CO)Nc1nc(Nc2ccc(C(=O)O)c(Cl)c2)c2ncn(C(C)C)c2n1`, the ΔTm is 9.51 °C.

On to `COc1cc2c(cc1CC=C(C)C)C(=O)C[C@@H](c1ccc(O)cc1)O2`, for which the ΔTm was 1.21 °C.

On to `c1ccc2c(-c3coc4cc(-c5ccc(N6CCNCC6)cc5)cnc34)ccnc2c1`, for which the ΔTm is -0.03 °C.

Take `CCn1ccc(Nc2ncc3c(n2)-c2c(nn(C)c2-c2ccc(-c4cnn(C)c4)cc2Cl)CC3)n1`: the ΔTm was determined as 5.04 °C.

As to `O=C(O)c1ccnc(N2CC(O)(c3ccc(OCc4c(-c5c(Cl)cccc5Cl)noc4C4CC4)cc3Cl)C2)c1`, the thermal shift (ΔTm) was -0.27 °C.

With `COc1cc(C(=O)NCCOCCOCCOCC(=O)N[C@H](C(=O)N2C[C@@H](O)C[C@H]2C(=O)NCc2ccc(-c3scnc3C)cc2)C(C)(C)C)ccc1Nc1ncc(C(F)(F)F)c(Oc2cccc3c2C(=O)CC3)n1`, the ΔTm was -4.04 °C.

For the compound `CC(C)(O)CNC(=O)N1C(=O)N(c2cccc(C(F)(F)F)c2)C2=C(C(=O)CC2)[C@@H]1c1ccc(C#N)cc1`, the ΔTm worked out at 0.61 °C.

`COc1cc(Oc2nc(-c3ccc(NC(=O)C4CCOC4)cc3)nn3c(C)nc(C)c23)cc(OC)c1OC` (stereo not drawn): the ΔTm is 0.72 °C.

With `COc1cc(-c2cc3ncccc3c(O[C@@H](C)[C@H]3CNC(=O)C3)n2)cc(OC)c1OC`, the ΔTm came out at 0.19 °C.

On to `O=C(Nc1ccc(Cl)c(-c2ccccn2)c1)c1cccc(COc2ccc(Br)cc2CNCCO)c1`, for which the ΔTm is -0.21 °C.

In the case of `CN[C@@H](C)C(=O)N[C@H]1CN(C(=O)CC(C)C)CC[C@H]2CC[C@@H](C(=O)NC(c3ccccc3)c3ccccc3)N2C1=O`, the ΔTm was 0.45 °C.

As for `CC(C)(C)NC(=O)c1cncn1C1CCN(c2ccc(-c3nnc(C(F)(F)F)o3)cn2)CC1`, the ΔTm amounted to 0.97 °C.

With `CN(C)C(=O)Cn1cc(-c2nc(C3(c4ccc(-c5cnc(N)nc5)cc4)CC3)no2)cn1`, the ΔTm is 0.53 °C.

With `C[S+]([O-])c1ccc(-c2nc(-c3cccc(I)c3)c(-c3ccncc3)[nH]2)cc1` (stereo not drawn), the ΔTm is -0.2 °C.

Regarding `CCc1ccccc1C(=O)Nc1n[nH]c2c(C)c(F)c(C3C(C#N)=C(C)N(C)C(C)=C3C#N)cc12`, the ΔTm turned out to be 1.35 °C.

In the case of `CC1CCN(C(=O)[C@@H](CCn2cccc2C#N)NS(=O)(=O)c2cccc3[nH]ccc23)CC1`, the ΔTm amounted to 0.59 °C.

In the case of `N[C@@H]1CCCC[C@H]1Oc1ccc2ncc(-c3cc4ccccc4o3)n2n1`, the ΔTm turned out to be 1.2 °C.

On to `CC(=O)N1CCC(c2ccc(C(=O)NC(=N)N)cc2C(F)(F)F)CC1`, for which the ΔTm was 0.95 °C.

Consider `Cc1sc(C(=O)c2cncnc2N[C@@H]2C[C@H](COS(N)(=O)=O)[C@@H](O)C2)cc1[C@@H]1NCCc2ccc(Cl)cc21`, for which the ΔTm was 0.66 °C.
